Records with an inconclusive call do not appear. Activity calls are given as the source filed them. Unless noted, calls follow the shape of the dose curve; as a rule, active = well fitted curve in the direction sought with a large enough effect in the repeat runs; inconclusive = weak or mixed curves; inactive = no such curve, though single readings can be large; an effect the other way counts as inactive or inconclusive.
Key:
[1] = molecular target: Estrogen receptor beta (Homo sapiens) (UniProt Q92731); test: qHTS assay to identify small molecule agonists of the estrogen receptor beta (ER-beta) signaling pathway (AID 1259377; active = well fitted activation curve with a large enough effect in the signal ratio in the repeat runs, not every such curve was filed as active; the % refers to the signal ratio)
Sequence of Estrogen receptor beta (Homo sapiens) (Q92731 whole entry, looked up): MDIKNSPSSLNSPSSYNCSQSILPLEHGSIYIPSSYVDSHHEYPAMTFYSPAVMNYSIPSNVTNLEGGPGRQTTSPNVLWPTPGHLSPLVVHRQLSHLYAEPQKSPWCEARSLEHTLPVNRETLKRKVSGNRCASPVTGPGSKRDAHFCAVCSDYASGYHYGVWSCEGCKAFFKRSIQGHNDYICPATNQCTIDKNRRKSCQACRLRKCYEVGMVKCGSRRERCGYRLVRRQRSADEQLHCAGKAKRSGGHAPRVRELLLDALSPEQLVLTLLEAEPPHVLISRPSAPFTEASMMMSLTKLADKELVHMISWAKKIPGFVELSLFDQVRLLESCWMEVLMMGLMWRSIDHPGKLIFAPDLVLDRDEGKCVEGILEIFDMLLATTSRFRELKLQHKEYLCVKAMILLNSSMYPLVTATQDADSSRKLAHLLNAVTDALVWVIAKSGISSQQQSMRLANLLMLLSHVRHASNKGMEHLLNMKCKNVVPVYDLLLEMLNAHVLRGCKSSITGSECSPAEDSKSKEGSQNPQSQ
Procedure, shortened: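 Read-out: beta-lactamase FRET fluorescence. Cell line: ER-beta-UAS-bla HEK293T in 2% charcoal-stripped FBS. Exposure: 16 hr at 37C. Substrate step: 2 h at room temperature.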

[2] = molecular target: Estrogen receptor beta (Homo sapiens) (UniProt Q92731); test: qHTS assay to identify small molecule antagonists of the estrogen receptor beta (ER-beta) signaling pathway (AID 1259378; active = well fitted inhibition curve with a large enough effect in the signal ratio in the repeat runs, not every such curve was filed as active; the % refers to the signal ratio; also: potency is read from the fitted curve at half-maximal effect)
Procedure, shortened: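 ER-beta-UAS-bla HEK293T cells in 2% charcoal-stripped FBS medium treated with compound plus 1nM final 17-beta-estradiol for 16 hr at 37C. Beta-lactamase reporter read by FRET substrate fluorescence after 2 hours at room temperature.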

[3] = qHTS assay to identify small molecule agonists of the androgen receptor (AR) signaling pathway in the presence of an antagonist - cell viability counter screen (AID 1259379); also: nearly all actives have a fitted effect of over 25% in size; also: potency is read from the fitted curve at half-maximal effect;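 as to activity change, negative = cytotoxicity: MDA-kb2 human breast cancer cells carrying an MMTV luciferase reporter; series mostly up to about 92 µM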
Procedure, shortened: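 Seed MDA-kb2 at 3,000 cells/well; incubate 5 hr, 37C, 0% CO2. Add nilutamide to 3.0uM final, then pin compounds at 15 concentrations. Incubate 16 hr. Add CellTiter-Fluor at 15 hr, read fluorescence after 1 hr.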

[4] = qHTS assay to identify small molecule agonists of the estrogen receptor beta (ER-beta) signaling pathway - cell viability counter screen (AID 1259380); also: nearly all actives have a fitted effect of over 30% in size; also: potency is read from the fitted curve at half-maximal effect
Procedure, shortened: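 CellTiter-Glo read, 30 min RT, same wells as bla assay; cells ER-beta-UAS-bla HEK293T; 16 hr compound, 37C; medium 2% charcoal-stripped FBS.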

[5] = molecular target: Androgen receptor (Homo sapiens) (UniProt P10275); test: qHTS assay to identify small molecule agonists of the androgen receptor (AR) signaling pathway in the presence of an antagonist (AID 1259381; calls by dose curve; also: nearly all actives have a fitted effect of over 15% in size)
Sequence of Androgen receptor (Homo sapiens) (P10275 whole entry, looked up): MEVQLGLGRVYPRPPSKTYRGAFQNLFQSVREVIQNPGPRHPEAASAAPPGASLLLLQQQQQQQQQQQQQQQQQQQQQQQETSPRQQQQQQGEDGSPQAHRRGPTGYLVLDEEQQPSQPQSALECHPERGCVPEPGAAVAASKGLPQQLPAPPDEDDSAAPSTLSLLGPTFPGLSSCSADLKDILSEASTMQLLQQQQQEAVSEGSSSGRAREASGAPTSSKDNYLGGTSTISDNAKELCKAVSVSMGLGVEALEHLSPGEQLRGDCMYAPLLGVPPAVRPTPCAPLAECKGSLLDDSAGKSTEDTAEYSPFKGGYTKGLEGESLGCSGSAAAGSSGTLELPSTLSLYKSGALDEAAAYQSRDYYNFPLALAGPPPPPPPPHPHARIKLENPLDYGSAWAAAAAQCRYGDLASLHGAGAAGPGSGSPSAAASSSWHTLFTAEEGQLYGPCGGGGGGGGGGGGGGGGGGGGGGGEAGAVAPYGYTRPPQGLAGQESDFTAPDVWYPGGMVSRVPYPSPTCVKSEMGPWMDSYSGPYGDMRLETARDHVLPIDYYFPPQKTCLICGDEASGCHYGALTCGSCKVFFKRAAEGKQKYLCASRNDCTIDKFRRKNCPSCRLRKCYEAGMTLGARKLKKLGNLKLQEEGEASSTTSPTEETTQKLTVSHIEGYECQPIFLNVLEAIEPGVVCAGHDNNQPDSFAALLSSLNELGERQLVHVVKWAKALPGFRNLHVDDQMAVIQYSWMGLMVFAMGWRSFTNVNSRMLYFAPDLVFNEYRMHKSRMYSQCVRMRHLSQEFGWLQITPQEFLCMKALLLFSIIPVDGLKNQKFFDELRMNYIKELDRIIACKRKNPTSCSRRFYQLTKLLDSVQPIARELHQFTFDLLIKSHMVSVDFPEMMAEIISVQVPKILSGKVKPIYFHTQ
Procedure, shortened: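 Test compounds at 15 concentrations were incubated for 16hr with MDA-kb2 reporter cells in presence of 3.0uM nilutamide (final). Signal: ONE-Glo luciferase luminescence.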

[6] = qHTS assay to identify small molecule antagonists of the estrogen receptor beta (ER-beta) signaling pathway - cell viability counter screen (AID 1259382); also: nearly all actives have a fitted effect of over 55% in size; also: potency is read from the fitted curve at half-maximal effect; as to activity change, negative = cytotoxicity: series mostly up to about 92 µM
Procedure, shortened: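 In this multiplexed counter screen, cells were seeded at 2,000 per well in medium with 2% charcoal-stripped FBS and incubated 6 hr before compound and 1nM final E2 were added. Sixteen hours later, ATP-based luminescence reported viability.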

[7] = molecular target: Estrogen receptor (Homo sapiens) (UniProt P03372); test: qHTS assay to identify small molecule agonists of the estrogen receptor alpha (ER-alpha) signaling pathway in the presence of an antagonist (AID 1259383; calls by dose curve; also: top concentration of the series differs between compounds; nearly all actives have a fitted effect of over 15% in size)
Sequence of Estrogen receptor (Homo sapiens) (P03372 whole entry, looked up): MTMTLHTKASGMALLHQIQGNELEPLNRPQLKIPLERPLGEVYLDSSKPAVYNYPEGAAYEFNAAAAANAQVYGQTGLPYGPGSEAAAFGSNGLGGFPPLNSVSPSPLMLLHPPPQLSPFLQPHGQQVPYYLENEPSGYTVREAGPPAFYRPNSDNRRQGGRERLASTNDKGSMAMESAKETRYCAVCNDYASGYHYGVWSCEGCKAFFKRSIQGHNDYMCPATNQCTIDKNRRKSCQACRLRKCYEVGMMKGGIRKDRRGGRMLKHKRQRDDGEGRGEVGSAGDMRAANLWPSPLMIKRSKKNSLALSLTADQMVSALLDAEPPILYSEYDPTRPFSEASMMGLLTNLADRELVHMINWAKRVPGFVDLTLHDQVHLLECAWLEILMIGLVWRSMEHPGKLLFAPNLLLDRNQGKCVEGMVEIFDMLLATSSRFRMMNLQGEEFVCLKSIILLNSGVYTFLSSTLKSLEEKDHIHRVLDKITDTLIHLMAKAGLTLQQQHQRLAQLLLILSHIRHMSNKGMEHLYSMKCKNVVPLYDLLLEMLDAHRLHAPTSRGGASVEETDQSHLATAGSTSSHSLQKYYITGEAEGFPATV
Procedure, shortened: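 Stably transfected VM7Luc4E2 reporter cells, kept 5 days in charcoal-stripped serum, received ICI-182,780 at 10.0nM final before compound addition. Following 22hr incubation at 37C and 5% CO2, luciferase signal was read by luminescence.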

[8] = qHTS assay to identify small molecule agonists or antagonists of the thyroid stimulating hormone receptor (TSHR) signaling pathway - wild type cell line counter screen (AID 1259384; calls by dose curve)
Procedure, shortened: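 Wild-type Hek293 cells, 800/well, 18 h at 37C, then compound with Ro20-1724 for 30 min RT. cAMP by HTRF (cAMP-d2/anti-cAMP cryptate), 1 h RT, fluorescence read. 15 concentrations, triplicates.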

[9] = molecular target: Thyrotropin receptor (Homo sapiens) (UniProt P16473); test: qHTS assay to identify small molecule antagonists of the thyroid stimulating hormone receptor (TSHR) signaling pathway (AID 1259385; calls by dose curve; also: nearly all actives have a fitted effect of over 20% in size; also: potency is read from the fitted curve at half-maximal effect)
Sequence of Thyrotropin receptor (Homo sapiens) (P16473 whole entry, looked up): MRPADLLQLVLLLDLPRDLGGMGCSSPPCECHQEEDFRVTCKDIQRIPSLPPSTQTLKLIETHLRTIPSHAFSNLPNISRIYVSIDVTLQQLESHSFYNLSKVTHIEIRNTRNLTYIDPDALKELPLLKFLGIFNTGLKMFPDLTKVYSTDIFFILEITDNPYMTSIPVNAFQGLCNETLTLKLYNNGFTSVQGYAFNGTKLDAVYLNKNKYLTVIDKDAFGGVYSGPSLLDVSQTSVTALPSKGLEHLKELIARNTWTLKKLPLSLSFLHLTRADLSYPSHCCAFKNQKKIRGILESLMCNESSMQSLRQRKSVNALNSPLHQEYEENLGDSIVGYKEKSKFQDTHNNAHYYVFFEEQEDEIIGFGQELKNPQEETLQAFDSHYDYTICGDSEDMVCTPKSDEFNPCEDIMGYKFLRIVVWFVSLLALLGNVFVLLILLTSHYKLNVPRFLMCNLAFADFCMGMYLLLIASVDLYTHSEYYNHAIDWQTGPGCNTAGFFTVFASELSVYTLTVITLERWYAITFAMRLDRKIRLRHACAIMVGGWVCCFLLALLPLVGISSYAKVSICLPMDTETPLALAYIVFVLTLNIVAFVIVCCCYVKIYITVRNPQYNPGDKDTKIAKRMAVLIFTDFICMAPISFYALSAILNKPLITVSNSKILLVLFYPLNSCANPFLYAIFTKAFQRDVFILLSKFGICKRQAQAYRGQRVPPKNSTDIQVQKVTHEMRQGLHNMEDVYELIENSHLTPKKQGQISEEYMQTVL
Procedure, shortened: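 TSHR-HEK293 cells (800/well) plated 18 h, then compounds with Ro20-1724 and TSH at 1.5 ng/mL final, 30 min at room temperature. cAMP quantified by HTRF (cAMP-d2/anti-cAMP-cryptate, 1 h); 15 concentrations in triplicate.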

[10] = qHTS assay to identify small molecule agonists of the estrogen receptor alpha (ER-alpha) signaling pathway in the presence of an antagonist - cell viability counter screen (AID 1259386);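 also: series mostly up to about 92 µM; cells exposed to compounds for 22 h at 37 °C before the viability read; nearly all actives have a fitted effect of over 30% in size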
Procedure, shortened: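 Viability counter screen using VM7Luc4E2 (full-length ER-alpha, four ERE-luciferase). The cells were treated with compounds alongside ICI-182,780 10.0nM for 22hr, and live-cell protease fluorescence was quantified with CellTiter-Fluor.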

[11] = molecular target: Progesterone receptor (Homo sapiens) (UniProt P06401); test: qHTS assay to identify small molecule agonists of the progesterone receptor (PR) signaling pathway (AID 1346784; calls by dose curve; also: nearly all actives have a fitted effect of over 30% in size)
Sequence of Progesterone receptor (Homo sapiens) (P06401 whole entry, looked up): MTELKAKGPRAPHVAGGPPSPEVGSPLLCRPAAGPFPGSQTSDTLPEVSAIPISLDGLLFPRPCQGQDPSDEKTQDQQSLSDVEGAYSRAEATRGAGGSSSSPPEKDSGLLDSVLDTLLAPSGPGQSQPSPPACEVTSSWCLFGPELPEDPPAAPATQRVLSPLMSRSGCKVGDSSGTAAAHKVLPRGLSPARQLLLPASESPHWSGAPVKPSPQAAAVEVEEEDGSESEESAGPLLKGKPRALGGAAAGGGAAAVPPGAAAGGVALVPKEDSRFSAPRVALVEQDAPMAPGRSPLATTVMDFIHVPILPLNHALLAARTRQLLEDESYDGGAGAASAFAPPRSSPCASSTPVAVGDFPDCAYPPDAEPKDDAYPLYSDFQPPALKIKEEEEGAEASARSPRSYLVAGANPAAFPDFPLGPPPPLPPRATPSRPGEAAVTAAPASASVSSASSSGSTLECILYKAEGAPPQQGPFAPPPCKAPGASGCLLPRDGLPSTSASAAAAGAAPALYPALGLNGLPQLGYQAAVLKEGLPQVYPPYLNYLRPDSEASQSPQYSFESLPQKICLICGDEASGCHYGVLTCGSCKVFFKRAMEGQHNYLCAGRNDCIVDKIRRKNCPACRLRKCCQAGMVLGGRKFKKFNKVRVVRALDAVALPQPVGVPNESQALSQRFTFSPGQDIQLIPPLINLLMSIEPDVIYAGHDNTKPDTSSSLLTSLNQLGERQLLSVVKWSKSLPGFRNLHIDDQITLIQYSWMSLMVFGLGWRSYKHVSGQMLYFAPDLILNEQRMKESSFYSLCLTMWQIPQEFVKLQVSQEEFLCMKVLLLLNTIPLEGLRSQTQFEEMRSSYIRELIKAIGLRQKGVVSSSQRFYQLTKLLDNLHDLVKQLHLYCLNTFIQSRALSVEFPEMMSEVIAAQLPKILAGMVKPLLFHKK
Procedure, shortened: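 Compounds were tested for PR agonism in HEK 293T cells bearing a beta-lactamase gene under UAS control. Treatment lasted 16 hr at 37C; signal came from fluorescence of a FRET substrate.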

[12] = molecular target: Progesterone receptor (Homo sapiens) (UniProt P06401); test: qHTS assay to identify small molecule antagonists of the progesterone receptor (PR) signaling pathway (AID 1346795; active = well fitted inhibition curve with a large enough effect in the signal ratio in the repeat runs, not every such curve was filed as active; the % refers to the signal ratio; also: potency is read from the fitted curve at half-maximal effect)
Procedure, shortened: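 In HEK293T cells bearing the PR-UAS-bla reporter, compound effects on promegestone-driven (1 nM) beta-lactamase expression are assessed after 16 hr using a fluorescent FRET substrate incubated 2 hr at room temperature.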

[13] = qHTS assay to identify small molecule antagonists of the progesterone receptor (PR) signaling pathway - cell viability counter screen (AID 1346798); also: nearly all actives have a fitted effect of over 50% in size; also: potency is read from the fitted curve at half-maximal effect; as to activity change, negative = cytotoxicity: series mostly up to about 92 µM
Procedure, shortened: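 Following a 4 hr attachment, PR-UAS-bla HEK293T cells in charcoal-stripped FBS medium were exposed to compounds with R5020 for 16 hr; CellTiter-Glo was added and luminescence read after 30 min at room temperature.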

[14] = qHTS assay to identify small molecule agonists of the progesterone receptor (PR) signaling pathway - cell viability counter screen (AID 1346799; calls by dose curve; also: nearly all actives have a fitted effect of over 45% in size; also: potency is read from the fitted curve at half-maximal effect)
Procedure, shortened: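 Here, 3,000 PR-UAS-bla HEK293T cells per well were treated with compounds for 16 hr after a 6 hr preincubation at 37C and 5% CO2; cell viability is the CellTiter-Glo luminescence signal.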

[15] = qHTS assay to identify small molecule antagonists of the TGF-beta/Smad signaling pathway - cell viability counter screen (AID 1346824); also: nearly all actives have a fitted effect of over 50% in size
Procedure, shortened: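 SBE-bla HEK 293T cells, incubated overnight, then compound plus 0.25 ng/mL TGF-beta1 (stock added) for 5 hr at 37 C. Viability was read in the same wells by CellTiter-Glo luminescence after 30 min at room temperature.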

[16] = qHTS assay to identify small molecule agonists of the TGF-beta/Smad signaling pathway - cell viability counter screen (AID 1346829); also: top concentration of the series differs between compounds; nearly all actives have a fitted effect of over 45% in size
Procedure, shortened: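 Luminescence from CellTiter-Glo, read after a 30 min room-temperature incubation, gives cell viability of SBE-bla HEK 293T cells treated 5 hr with compounds at 37 C.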

[17] = qHTS assay to identify small molecule agonists of the TGF-beta/Smad signaling pathway (AID 1346859; active = well fitted activation curve with a large enough effect in the signal ratio in the repeat runs, not every such curve was filed as active; the % refers to the signal ratio; also: series mostly up to about 77 µM)
Procedure, shortened: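 Each well held 4,000 SBE-bla HEK 293T cells incubated overnight before compound addition; 5 hr later the cleavable FRET substrate went on for 2 hr at room temperature, and fluorescence was read at two emissions.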

[18] = Human pregnane X receptor (PXR) small molecule agonists, qHTS cell viability counter screen (AID 1346977); also: nearly all actives have a fitted effect of over 50% in size; also: potency is read from the fitted curve at half-maximal effect
Procedure, shortened: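 Tox21 qHTS format; PXR-Luc HepG2, 2,000/well, charcoal-stripped FBS 5%. Cpd exposure 24hr. Read: CellTiter-Fluor fluorescence, multiplexed with luciferase.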

[19] = molecular target: Thyrotropin-releasing hormone receptor (Homo sapiens) (UniProt P34981); test: qHTS assay to identify small molecule agonists of the thyrotropin-releasing hormone receptor (TRHR) signaling pathway (AID 1346891; calls by dose curve; also: series mostly up to about 58 µM)
Sequence of Thyrotropin-releasing hormone receptor (Homo sapiens) (P34981 whole entry, looked up): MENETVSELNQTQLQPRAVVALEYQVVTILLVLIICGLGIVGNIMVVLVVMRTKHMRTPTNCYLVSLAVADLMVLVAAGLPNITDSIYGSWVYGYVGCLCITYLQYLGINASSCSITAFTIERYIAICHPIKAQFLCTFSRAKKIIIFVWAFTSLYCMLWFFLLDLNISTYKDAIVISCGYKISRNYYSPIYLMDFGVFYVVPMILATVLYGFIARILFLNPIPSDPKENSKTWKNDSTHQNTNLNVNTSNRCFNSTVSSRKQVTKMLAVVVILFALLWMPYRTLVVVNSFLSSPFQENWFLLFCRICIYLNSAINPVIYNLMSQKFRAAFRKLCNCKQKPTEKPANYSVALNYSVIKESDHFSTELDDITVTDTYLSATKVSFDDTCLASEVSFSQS
Procedure, shortened: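 Screening of agonists relied on calcium signalling in HEK293 cells expressing human TRHR: dye loading 2 h at 37 °C preceded compound addition and a 3-min fluorescence time course.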

[20] = molecular target: Thyrotropin-releasing hormone receptor (Homo sapiens) (UniProt P34981); test: qHTS assay to identify small molecule antagonists of the thyrotropin-releasing hormone receptor (TRHR) signaling pathway (AID 1346877; active = well fitted inhibition curve with a large enough effect in the repeat runs, not every such curve was filed as active; also: series mostly up to about 51 µM)
Procedure, shortened: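 Following an 18 h incubation at 37 °C and a 2 h calcium dye load, TRHR-HEK293 cells were exposed to compound (5 min, room temperature) and challenged with TRH, 1 nM final.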
% is scaled to controls: 0 for no effect and ±100 for the full control effect.

CC(C)CCOCCC(C)C
inactive: Potency [1] | Potency [2] | Potency [3] | Potency [4] | Potency [5] | Potency [6] | Potency [7] | outcome [8] | Potency [9] | Potency [10] | outcome [11] | Potency [12] | Potency [13] | Potency [14] | Potency [15] | Potency [16] | Potency [17]

CC1CNCC(C)O1 (centres undefined)
inactive: Potency [1] | Potency [2] | Potency [3] | Potency [4] | Potency [5] | Potency [6] | Potency [7] | outcome [8] | Potency [10] | outcome [11] | Potency [12] | Potency [13] | Potency [14] | Potency [15] | Potency [16] | Potency [17] | Potency [18]

CCCCOCC
inactive: Potency [1] | Potency [2] | Potency [3] | Potency [4] | Potency [5] | Potency [6] | outcome [8] | Potency [9] | outcome [11] | Potency [12] | Potency [13] | Potency [15] | Potency [16] | Potency [17] | Potency [18]

COCC(=O)O[C@]1(CCN(C)CCCc2nc3ccccc3[nH]2)CCc2cc(F)ccc2[C@@H]1C(C)C
inactive: Potency [1] | Potency [5] | Potency [7] | outcome [8] | Potency [10] | Potency [17] | Potency [19]
active: Potency [2] 11.9 µM | Potency [3] 23.7 µM | Potency [4] 21.1 µM | Potency [6] 18.8 µM | Potency [12] 26.6 µM | Potency [13] 26.6 µM | Potency [14] 21.1 µM | Potency [18] 23.7 µM

NC(=O)C(=O)N/N=C/c1ccc([N+](=O)[O-])o1
inactive: Potency [1] | Potency [2] | Potency [3] | Potency [4] | Potency [5] | Potency [6] | Potency [7] | outcome [8] | Potency [9] | Potency [10] | outcome [11] | Potency [12] | Potency [13] | Potency [14] | Potency [15] | Potency [16] | Potency [17] | Potency [20] | Potency [19] | Potency [18]

CCN(CC)CCOC(=O)C1(C2CCCCC2)CCCCC1
active: Potency [4] 26.6 µM | Potency [9] 29.8 µM
inactive: Potency [1] | Potency [2] | Potency [3] | Potency [5] | Potency [7] | outcome [8] | Potency [10] | outcome [11] | Potency [12] | Potency [17] | Potency [20] | Potency [19]

CCOB(OCC)OCC
inactive: Potency [1] | Potency [2] | Potency [3] | Potency [4] | Potency [5] | Potency [6] | Potency [7] | outcome [8] | Potency [9] | Potency [10] | outcome [11] | Potency [12] | Potency [13] | Potency [15] | Potency [16] | Potency [17] | Potency [18]

C=CC/C=C/C/C=C/C/C=C/C
inactive: Potency [1] | Potency [2] | Potency [3] | Potency [4] | Potency [5] | Potency [6] | Potency [7] | outcome [8] | Potency [10] | outcome [11] | Potency [12] | Potency [13] | Potency [15] | Potency [17] | Potency [20] | Potency [19] | Potency [18]

C/C=C/C(=O)C1=C(C)CCCC1(C)C
inactive: Potency [1] | Potency [2] | Potency [3] | Potency [4] | Potency [5] | Potency [6] | Potency [7] | outcome [8] | Potency [10] | outcome [11] | Potency [12] | Potency [13] | Potency [15] | Potency [17] | Potency [20] | Potency [19] | Potency [18]

CCOCOCC
inactive: Potency [1] | Potency [2] | Potency [3] | Potency [4] | Potency [5] | Potency [6] | Potency [7] | outcome [8] | Potency [9] | Potency [10] | outcome [11] | Potency [12] | Potency [14] | Potency [15] | Potency [16] | Potency [17] | Potency [20] | Potency [19] | Potency [18]

C=C(C)CCCC
inactive: Potency [1] | Potency [2] | Potency [3] | Potency [4] | Potency [5] | Potency [6] | Potency [7] | outcome [8] | Potency [9] | Potency [10] | outcome [11] | Potency [12] | Potency [13] | Potency [14] | Potency [15] | Potency [16] | Potency [17] | Potency [19] | Potency [18]

CCCCCCS
inactive: Potency [1] | Potency [2] | Potency [3] | Potency [4] | Potency [5] | Potency [6] | Potency [7] | outcome [8] | Potency [9] | Potency [10] | outcome [11] | Potency [12] | Potency [13] | Potency [15] | Potency [16] | Potency [17] | Potency [20] | Potency [19] | Potency [18]

Clc1cc(Cl)c(-c2c(Cl)c(Cl)cc(Cl)c2Cl)cc1Cl
inactive: Potency [1] | Potency [2] | Potency [3] | Potency [4] | Potency [5] | Potency [6] | outcome [8] | Potency [9] | Potency [10] | outcome [11] | Potency [12] | Potency [13] | Potency [14] | Potency [15] | Potency [17]

O=S(=O)(O)c1cc(S(=O)(=O)O)c2ccc3c(S(=O)(=O)O)cc(S(=O)(=O)O)c4ccc1c2c43
inactive: activation [1] -3.15% [at 19 µM] | activity, negative = inhibition [2] -6.24% [at 19 µM] | activity change, negative = cytotoxicity [3] 1.33% [at 19 µM] | activity change, negative = cytotoxicity [4] 1.19% [at 19 µM] | activation [5] 3.07% [at 19 µM] | activity change, negative = cytotoxicity [6] 6.71% [at 19 µM] | activation [7] -1.94% [at 19 µM] | cAMP activity change [8] 5.29% [at 18.9 µM] | activity change, negative = inhibition [9] -2.92% [at 19 µM] | activity change, negative = cytotoxicity [10] -2.62% [at 19 µM] | activation [11] -0.344% [at 19 µM] | activity change, negative = inhibition [12] 5.54% [at 18.9 µM] | activity change, negative = cytotoxicity [13] -15.6% [at 18.9 µM] | activity change, negative = cytotoxicity [14] -11.2% [at 19 µM] | activity change, negative = cytotoxicity [16] 10.3% [at 15.8 µM] | activation [17] 1.38% [at 15.8 µM] | activation [19] -0.321% [at 11.8 µM] | activity change, negative = cytotoxicity [18] 3.17% [at 19 µM]
